Source: the supplement of paper PMC10849652
The full data set covers some 7,900 targets. This sample favours those with a hit. About 0.6% of all pairs of compound and target were hits.

Legend:
Assay in all cases: log2 fold change, soluble protein after heating vs DMSO (PISA); higher = thermal stabilisation; K562 cells, 10 uM, 30 min; active = over 0.2 and 3.5 SD of the protein, either way, in both replicates (recomputed)
[1] = compound: NC(=O)Nc1cc(-c2cccc(F)c2)sc1C(=O)N[C@H]1CCCNC1
Summary of the method: (§1)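 Values are thermal stability changes relative to control samples and are taken from duplicates. They are stated as log2 fold changes. Before quantification by TMTpro 16plex LC-MS/MS with equalised channel sums, K562 cells at 2×10^6 cells/mL were treated with 10 μM compound for 30 min, heated in aliquots for 3 min across 48°C-58°C, pooled, extracted in PBS with 0.5% NP-40 at 4°C, and centrifuged at 21,000xg for 90 min to give the soluble supernatant.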

[2] = compound: NC(=O)c1cnc(N[C@@H]2CCCC[C@@H]2N)nc1Nc1cccc(-n2nccn2)c1
Summary of the method: as §1

[3] = compound: NC1(c2ccc(-c3nc4ccn5c(=O)[nH]nc5c4cc3-c3ccccc3)cc2)CCC1
Summary of the method: as §1

[4] = compound: NCC(=O)Nc1ccc(-n2nc(C(F)(F)F)cc2-c2ccc3c(ccc4ccccc43)c2)cc1
Summary of the method: as §1

entinostat = compound: Nc1ccccc1NC(=O)c1ccc(CNC(=O)OCc2cccnc2)cc1 [entinostat]
Summary of the method: as §1

vorinostat = compound: O=C(CCCCCCC(=O)Nc1ccccc1)NO [vorinostat]
Summary of the method: as §1

silmitasertib = compound: O=C(O)c1ccc2c(c1)nc(Nc1cccc(Cl)c1)c1ccncc12 [silmitasertib]
Summary of the method: as §1

[5] = compound: O=C1NC(=O)C(c2cnc3ccccn23)=C1c1cn2c3c(cc(F)cc13)CN(C(=O)N1CCCCC1)CC2
Summary of the method: as §1

citarinostat = compound: O=C(CCCCCCNC(=O)c1cnc(N(c2ccccc2)c2ccccc2Cl)nc1)NO [citarinostat]
Summary of the method: as §1

[6] = compound: c1cc(OCCN2CCCCC2)cc(-c2n[nH]c3ccc(-c4nnc[nH]4)cc23)c1
Summary of the method: as §1

entospletinib = compound: c1cn2cc(-c3ccc4cn[nH]c4c3)nc(Nc3ccc(N4CCOCC4)cc3)c2n1 [entospletinib]
Summary of the method: as §1

Measured: log2 fold change

EGR1 (UniProt P18146)
Chain of UniProt P18146 (P18146 whole entry, looked up): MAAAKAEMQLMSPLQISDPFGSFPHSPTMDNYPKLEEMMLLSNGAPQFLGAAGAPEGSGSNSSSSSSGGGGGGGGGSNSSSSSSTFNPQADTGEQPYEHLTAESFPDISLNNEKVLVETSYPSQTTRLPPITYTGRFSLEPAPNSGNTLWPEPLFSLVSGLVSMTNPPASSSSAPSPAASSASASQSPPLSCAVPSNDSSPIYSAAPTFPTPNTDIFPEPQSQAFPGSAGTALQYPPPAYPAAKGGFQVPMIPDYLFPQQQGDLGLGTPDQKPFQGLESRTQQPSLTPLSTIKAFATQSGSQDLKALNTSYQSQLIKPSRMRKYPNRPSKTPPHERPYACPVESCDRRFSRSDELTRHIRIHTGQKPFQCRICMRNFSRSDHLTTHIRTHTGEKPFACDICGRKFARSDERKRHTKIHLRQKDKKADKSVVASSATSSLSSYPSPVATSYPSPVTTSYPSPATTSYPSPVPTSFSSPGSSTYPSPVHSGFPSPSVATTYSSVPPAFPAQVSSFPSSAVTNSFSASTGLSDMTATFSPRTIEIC
inactive: [1] -0.029 | [2] -0.346 | [3] 0.345 | [4] 0.066 | entinostat 0.091 | vorinostat -0.033 | silmitasertib 0.085 | [5] -0.109

DDX11 (UniProt Q96FC9)
Chain of UniProt Q96FC9 (Q96FC9 whole entry, looked up): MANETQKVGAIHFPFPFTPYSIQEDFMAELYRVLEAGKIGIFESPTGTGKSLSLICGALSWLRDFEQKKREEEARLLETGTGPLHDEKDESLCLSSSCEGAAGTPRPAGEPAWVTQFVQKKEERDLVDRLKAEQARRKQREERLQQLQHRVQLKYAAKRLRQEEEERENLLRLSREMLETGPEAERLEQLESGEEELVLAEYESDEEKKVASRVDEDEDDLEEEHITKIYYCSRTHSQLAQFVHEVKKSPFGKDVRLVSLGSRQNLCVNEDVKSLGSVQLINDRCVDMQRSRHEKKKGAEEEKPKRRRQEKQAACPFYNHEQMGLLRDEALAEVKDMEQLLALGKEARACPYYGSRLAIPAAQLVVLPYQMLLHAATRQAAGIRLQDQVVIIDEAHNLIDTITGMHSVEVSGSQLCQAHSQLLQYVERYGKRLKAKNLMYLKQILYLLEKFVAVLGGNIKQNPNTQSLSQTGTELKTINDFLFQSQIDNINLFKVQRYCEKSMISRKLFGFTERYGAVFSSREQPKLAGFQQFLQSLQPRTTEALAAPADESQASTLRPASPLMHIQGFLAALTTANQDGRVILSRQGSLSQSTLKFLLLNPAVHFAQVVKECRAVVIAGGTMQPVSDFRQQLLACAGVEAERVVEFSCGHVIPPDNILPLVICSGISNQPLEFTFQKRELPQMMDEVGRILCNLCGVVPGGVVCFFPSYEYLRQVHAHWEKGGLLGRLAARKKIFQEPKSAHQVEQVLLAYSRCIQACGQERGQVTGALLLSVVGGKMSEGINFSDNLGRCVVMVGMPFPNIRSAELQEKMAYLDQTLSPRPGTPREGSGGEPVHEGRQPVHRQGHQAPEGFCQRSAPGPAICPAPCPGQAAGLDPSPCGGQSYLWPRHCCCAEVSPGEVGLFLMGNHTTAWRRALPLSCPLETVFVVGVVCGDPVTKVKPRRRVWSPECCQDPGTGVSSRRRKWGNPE
inactive: [1] -0.1 | [2] -0.099 | [3] -0.061 | [4] 0.032 | entinostat -0.009 | silmitasertib 0.191 | [5] -0.007

DAXX (UniProt Q9UER7)
Chain of UniProt Q9UER7 (Q9UER7 whole entry, looked up): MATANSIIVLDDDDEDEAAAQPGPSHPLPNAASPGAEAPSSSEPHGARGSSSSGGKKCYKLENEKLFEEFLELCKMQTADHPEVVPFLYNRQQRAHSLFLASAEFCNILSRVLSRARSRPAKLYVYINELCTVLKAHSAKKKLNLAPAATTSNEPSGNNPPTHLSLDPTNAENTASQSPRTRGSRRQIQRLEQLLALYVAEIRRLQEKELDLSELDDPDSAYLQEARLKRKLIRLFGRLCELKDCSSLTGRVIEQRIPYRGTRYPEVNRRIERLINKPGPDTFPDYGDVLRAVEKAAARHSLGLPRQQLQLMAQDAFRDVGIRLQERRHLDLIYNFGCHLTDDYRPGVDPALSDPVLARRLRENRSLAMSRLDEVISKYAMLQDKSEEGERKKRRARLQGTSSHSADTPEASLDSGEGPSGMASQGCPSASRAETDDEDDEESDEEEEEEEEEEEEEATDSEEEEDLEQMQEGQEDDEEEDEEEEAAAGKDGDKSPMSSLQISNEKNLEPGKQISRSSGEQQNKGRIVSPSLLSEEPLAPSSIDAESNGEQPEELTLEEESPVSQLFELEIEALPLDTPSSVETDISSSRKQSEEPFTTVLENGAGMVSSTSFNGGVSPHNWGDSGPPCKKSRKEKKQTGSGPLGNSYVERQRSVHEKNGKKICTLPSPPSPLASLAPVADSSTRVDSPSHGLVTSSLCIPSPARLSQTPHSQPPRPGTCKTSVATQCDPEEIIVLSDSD
inactive: [1] 0.093 | [2] -0.103 | [4] -0.08 | entinostat -0.099 | vorinostat 0.034 | citarinostat 0.075 | [6] -0.076 | entospletinib -0.025

FAM193B (UniProt Q96PV7)
inactive: [1] 0.22 | [2] -0.053 | [4] -0.014 | entinostat 0.25 | citarinostat 0.032 | [5] 0.149 | [6] -0.205 | entospletinib -0.031

DHRS13 (UniProt Q6UX07)
inactive: [1] 0.182 | [2] -0.012 | [3] 0.102 | [4] 0.156 | entinostat 0.043 | vorinostat -0.013 | citarinostat 0.1 | silmitasertib 0.087 | [6] -0.06 | entospletinib -0.111

EVC2 (UniProt Q86UK5)
inactive: [1] -0.074 | [2] -0.129 | [3] 0.013 | [4] -0.268 | entinostat 0.004 | vorinostat -0.071 | citarinostat 0.024 | silmitasertib -0.042 | [5] 0.024 | [6] -0.114 | entospletinib -0.104

DCAF6 isoform 3 (UniProt Q58WW2)
inactive: [1] 0 | [2] 0.019 | [3] 0.026 | [4] 0.007 | entinostat -0.005 | vorinostat 0.003 | citarinostat 0.021 | silmitasertib 0.045 | [5] -0.009 | [6] -0.008 | entospletinib -0.008

CYFIP1 (UniProt Q7L576)
inactive: [1] -0.088 | [2] -0.029 | [3] -0.143 | [4] 0.003 | entinostat 0.02 | vorinostat -0.025 | citarinostat 0.031 | silmitasertib 0.009 | [5] -0.039 | [6] -0.064 | entospletinib -0.018

DSN1 (UniProt Q9H410)
inactive: [1] -0.026 | [2] -0.057 | [3] -0.166 | [4] -0.037 | entinostat 0.076 | citarinostat 0.021 | silmitasertib 0.025 | [5] -0.032 | [6] -0.081 | entospletinib -0.044

DNAJB1 (UniProt P25685)
Chain of UniProt P25685 (P25685 whole entry, looked up): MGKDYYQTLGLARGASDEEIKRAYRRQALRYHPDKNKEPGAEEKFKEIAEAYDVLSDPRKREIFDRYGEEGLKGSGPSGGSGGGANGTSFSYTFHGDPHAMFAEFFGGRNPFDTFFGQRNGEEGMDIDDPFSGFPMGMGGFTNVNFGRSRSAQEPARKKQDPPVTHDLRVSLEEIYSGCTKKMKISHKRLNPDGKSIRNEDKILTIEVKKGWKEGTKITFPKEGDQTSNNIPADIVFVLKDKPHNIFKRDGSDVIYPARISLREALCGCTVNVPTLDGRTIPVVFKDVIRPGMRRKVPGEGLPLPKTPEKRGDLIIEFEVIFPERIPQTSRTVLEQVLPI
inactive: [1] -0.006 | [2] -0.041 | [3] -0.09 | [4] -0.083 | entinostat 0.013 | vorinostat 0.034 | citarinostat 0.044 | silmitasertib 0.011 | [5] -0.005 | [6] -0.04 | entospletinib -0.085

EEF1AKNMT (UniProt Q8N6R0)
inactive: [1] -0.025 | [2] -0.061 | [3] -0.109 | [4] -0.017 | entinostat 0.038 | vorinostat 0.161 | citarinostat -0.002 | silmitasertib 0.059 | [5] 0.055 | [6] 0.031 | entospletinib 0.059

ERLIN1 (UniProt O75477)
inactive: [1] 0.083 | [2] -0.068 | [3] -0.066 | [4] -0.043 | entinostat 0.111 | vorinostat 0.074 | citarinostat -0.01 | silmitasertib -0.009 | [5] 0.084 | [6] -0.045 | entospletinib -0.049

EBNA1BP2 (UniProt Q99848)
Chain of UniProt Q99848 (Q99848 whole entry, looked up): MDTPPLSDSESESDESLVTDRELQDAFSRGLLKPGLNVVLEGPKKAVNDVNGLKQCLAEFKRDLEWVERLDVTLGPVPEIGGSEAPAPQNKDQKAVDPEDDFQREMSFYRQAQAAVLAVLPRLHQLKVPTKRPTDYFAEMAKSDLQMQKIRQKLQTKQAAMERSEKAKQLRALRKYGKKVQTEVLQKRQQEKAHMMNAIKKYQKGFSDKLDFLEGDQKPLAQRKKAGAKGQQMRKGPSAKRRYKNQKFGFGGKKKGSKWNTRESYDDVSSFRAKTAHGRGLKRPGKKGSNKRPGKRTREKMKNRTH
inactive: [1] 0.05 | [2] 0.006 | [3] 0.195 | [4] 0.158 | entinostat -0.029 | vorinostat 0.133 | citarinostat 0.041 | silmitasertib 0.151 | [5] 0.352 | [6] -0.292 | entospletinib 0.031

DHRS1 (UniProt Q96LJ7)
inactive: [1] -0.118 | [2] -0.047 | [3] 0.184 | [4] 0.095 | entinostat -0.082 | vorinostat -0.098 | citarinostat -0.237 | silmitasertib 0 | [6] 0.291 | entospletinib -0.613
active: [5] 0.834

DDX27 (UniProt Q96GQ7)
inactive: [1] 0.002 | [2] 0.04 | [3] 0.198 | [4] 0.123 | entinostat -0.106 | vorinostat -0.039 | citarinostat -0.103 | silmitasertib 0.087 | [5] 0.326 | [6] -0.218 | entospletinib -0.035

EIF3J isoform 2 (UniProt O75822)
inactive: [1] -0.094 | [2] -0.197 | [3] -0.102 | [4] 0.023 | entinostat -0.041 | silmitasertib -0.11 | [5] 0.002

DCP2 (UniProt Q8IU60)
inactive: [1] -0.076 | [2] 0.009 | [4] -0.079 | entinostat 0.048 | [5] 0.048

ELOC (UniProt Q15369)
inactive: [1] -0.008 | [2] -0.011 | [3] -0.015 | [4] -0.008 | entinostat 0.024 | vorinostat 0.024 | citarinostat 0.036 | silmitasertib -0.007 | [5] -0.107 | [6] -0.053 | entospletinib 0.028

CTSL (UniProt P07711)
inactive: [1] 0.082 | [2] -0.045 | [3] -0.123 | [4] 0.039 | entinostat -0.074 | vorinostat -0.053 | citarinostat -0.018 | silmitasertib 0.027 | [5] -0.079 | [6] -0.011 | entospletinib 0.091

DENND10 (UniProt Q8TCE6)
Chain of UniProt Q8TCE6 (Q8TCE6 whole entry, looked up): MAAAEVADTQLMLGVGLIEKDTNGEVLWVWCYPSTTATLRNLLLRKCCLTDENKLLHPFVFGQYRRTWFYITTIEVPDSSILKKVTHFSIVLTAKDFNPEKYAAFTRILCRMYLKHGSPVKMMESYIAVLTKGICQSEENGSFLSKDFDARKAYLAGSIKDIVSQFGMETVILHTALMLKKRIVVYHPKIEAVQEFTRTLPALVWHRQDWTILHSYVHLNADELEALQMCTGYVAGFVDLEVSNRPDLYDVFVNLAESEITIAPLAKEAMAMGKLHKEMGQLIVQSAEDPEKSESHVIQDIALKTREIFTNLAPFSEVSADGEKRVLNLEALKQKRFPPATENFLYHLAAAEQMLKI
inactive: [1] 0.018 | [2] 0 | [3] -0.089 | [4] -0.069 | entinostat -0.076 | citarinostat 0.07 | silmitasertib 0.037 | [5] 0.073 | [6] 0.054 | entospletinib -0.006

EIF4E2 (UniProt O60573)
inactive: [1] 0.054 | [2] -0.015 | [3] 0.085 | [4] -0.048 | entinostat 0.075 | citarinostat 0.245 | silmitasertib 0.019 | [5] 0.003 | [6] 0.079 | entospletinib -0.107

F5 (UniProt P12259)
inactive: [1] -0.095 | [2] -0.08 | [3] 0.048 | [4] -0.024 | entinostat -0.045 | vorinostat -0.016 | citarinostat -0.019 | silmitasertib 0.127 | [5] 0.084 | [6] 0.002 | entospletinib 0.133

EIF2AK1 (UniProt Q9BQI3)
inactive: [1] -0.034 | [2] 0.018 | [3] -0.023 | [4] 0.001 | entinostat 0.129 | vorinostat -0.058 | silmitasertib 0 | [5] 0.133

CTSZ (UniProt Q9UBR2)
inactive: [1] -0.029 | [2] -0.005 | [4] 0.044 | entinostat -0.023 | vorinostat 0.013 | citarinostat 0.019 | silmitasertib 0.008 | [5] -0.047 | [6] 0.006 | entospletinib 0.13
active: [3] -0.511

DYNC1I2 isoform 2 (UniProt Q13409)
inactive: [1] 0.181 | [2] 0 | [3] -0.037 | entinostat -0.206 | citarinostat 0.094 | silmitasertib -0.154 | [5] -0.127 | [6] -0.035 | entospletinib 0.082

FAM241A (UniProt Q8N8J7)
Chain of UniProt Q8N8J7 (Q8N8J7 whole entry, looked up): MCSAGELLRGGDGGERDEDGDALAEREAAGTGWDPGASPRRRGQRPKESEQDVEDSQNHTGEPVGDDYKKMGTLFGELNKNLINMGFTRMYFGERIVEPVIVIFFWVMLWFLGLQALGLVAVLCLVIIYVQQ
inactive: [2] -0.033 | [3] -0.032 | [4] -0.004 | vorinostat -0.005 | citarinostat -0.09 | silmitasertib 0.045 | [6] -0.058 | entospletinib -0.008
active: [1] 0.661 | entinostat 0.424

EIF4G3 isoform 3 (UniProt O43432)
Chain of UniProt O43432 (O43432 whole entry, looked up): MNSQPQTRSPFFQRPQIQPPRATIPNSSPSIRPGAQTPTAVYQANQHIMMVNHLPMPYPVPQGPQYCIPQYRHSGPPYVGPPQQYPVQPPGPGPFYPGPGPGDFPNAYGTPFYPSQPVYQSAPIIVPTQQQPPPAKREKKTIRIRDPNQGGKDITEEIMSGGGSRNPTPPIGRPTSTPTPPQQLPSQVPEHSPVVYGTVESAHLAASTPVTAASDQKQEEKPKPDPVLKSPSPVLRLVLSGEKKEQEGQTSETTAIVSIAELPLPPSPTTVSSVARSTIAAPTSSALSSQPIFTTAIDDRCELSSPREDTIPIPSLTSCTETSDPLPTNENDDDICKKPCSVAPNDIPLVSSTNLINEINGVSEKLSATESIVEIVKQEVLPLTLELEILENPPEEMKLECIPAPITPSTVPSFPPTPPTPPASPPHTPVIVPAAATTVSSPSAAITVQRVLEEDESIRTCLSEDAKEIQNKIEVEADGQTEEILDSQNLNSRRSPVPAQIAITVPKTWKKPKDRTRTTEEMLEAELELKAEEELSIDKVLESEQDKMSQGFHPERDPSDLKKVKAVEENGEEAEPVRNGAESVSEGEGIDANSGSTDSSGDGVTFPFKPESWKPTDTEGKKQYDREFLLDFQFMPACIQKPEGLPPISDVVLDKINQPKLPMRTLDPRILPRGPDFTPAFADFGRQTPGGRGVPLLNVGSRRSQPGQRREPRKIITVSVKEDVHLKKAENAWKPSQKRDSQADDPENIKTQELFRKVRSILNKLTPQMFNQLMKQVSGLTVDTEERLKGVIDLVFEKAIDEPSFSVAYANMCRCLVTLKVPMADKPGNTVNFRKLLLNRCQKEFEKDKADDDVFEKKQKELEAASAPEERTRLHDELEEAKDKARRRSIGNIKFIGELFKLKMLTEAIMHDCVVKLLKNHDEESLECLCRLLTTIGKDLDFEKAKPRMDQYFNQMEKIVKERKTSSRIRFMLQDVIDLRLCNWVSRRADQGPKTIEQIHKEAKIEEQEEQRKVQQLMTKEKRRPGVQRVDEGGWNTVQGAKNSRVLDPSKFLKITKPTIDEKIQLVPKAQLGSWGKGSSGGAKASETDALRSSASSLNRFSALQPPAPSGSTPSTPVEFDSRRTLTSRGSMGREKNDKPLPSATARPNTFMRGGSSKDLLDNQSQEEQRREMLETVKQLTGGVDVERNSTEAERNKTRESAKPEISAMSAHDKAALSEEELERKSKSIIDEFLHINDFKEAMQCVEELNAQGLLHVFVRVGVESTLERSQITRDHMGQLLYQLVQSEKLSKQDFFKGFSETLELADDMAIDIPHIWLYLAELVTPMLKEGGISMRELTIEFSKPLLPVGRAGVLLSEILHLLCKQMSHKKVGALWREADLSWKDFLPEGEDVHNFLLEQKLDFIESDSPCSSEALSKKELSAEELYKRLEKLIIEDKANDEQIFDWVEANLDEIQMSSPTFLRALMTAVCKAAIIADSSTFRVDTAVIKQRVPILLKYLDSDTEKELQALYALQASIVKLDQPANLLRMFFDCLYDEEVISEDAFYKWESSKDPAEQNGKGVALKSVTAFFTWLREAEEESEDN
inactive: [1] 0.012 | [2] -0.092 | [3] -0.062 | [4] -0.016 | entinostat 0.01 | citarinostat -0.114 | silmitasertib 0.146 | entospletinib 0.118
active: [6] -0.515

DYRK1A isoform 2 (UniProt Q13627)
inactive: [2] -0.034 | [3] -0.115 | [4] -0.064 | entinostat 0.028 | vorinostat 0.056 | citarinostat 0 | [5] -0.029 | entospletinib 0.003
active: [1] -0.225 | silmitasertib -0.292

DHX36 (UniProt Q9H2U1)
inactive: [1] 0 | [2] 0.025 | [3] -0.028 | [4] 0.056 | entinostat -0.003 | vorinostat -0.028 | citarinostat 0.014 | silmitasertib 0.009 | [5] 0.11 | entospletinib 0.016
active: [6] -0.283

DTNBP1 (UniProt Q96EV8)
inactive: [1] -0.022 | [2] -0.011 | [3] -0.038 | [4] -0.063 | entinostat 0.033 | vorinostat 0.091 | citarinostat -0.001 | silmitasertib -0.013 | [5] -0.032 | [6] -0.042 | entospletinib 0.004
